Screening data deposited in PubChem by National Center for Advancing Translational Sciences (NCATS).
HT1080-NT tox – kills 2HG-producing HT-1080-NT fibrosarcoma cells. HT-1080-NT fibrosarcoma viability, CellTiter-Glo ATP luminescence, 48 h. Potency, µM (highest dose often 46.1 µM), for the others: at the top dose activity, negative = less viability, usual class: cytotoxic. actives 1.6% (n = 360,000). AID 686970;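 note: NT is the 2HG producing partner of a matched IDH1 knockdown line; 0% = DMSO-treated cells and -100% = media-only wells without cells; nearly all actives have a fitted effect of over 55% in size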
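750 cells/well, RPMI + 5% FBS; 2 h settle, compound pin-transfer, 48 h at 37 degrees C. CellTiter-Glo 10 min RT, luminescence. Normalized to DMSO and media-only wells.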
KB-V1 cytotox – KB-V1 MDR subline cytotoxicity; Potency, µM (highest dose often 46.1 µM), hits mostly cytotoxic; KB-V1 MDR cells viability, CellTiter-Glo, 72 h; AID 1347076; actives 3.4% (n = 400,000); note: % is set by controls: 0 for no effect and ±100 for the full control effect; nearly all actives have a fitted effect of over 60% in size
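qHTS viability screen in drug-selected KB-V1 MDR cells: 72 h compound treatment at 37 degrees C, ATP luminescence end point.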
SW480 rerep – inducers of DNA re-replication in SW480 colon cancer cells. SW480 DNA re-replication, Hoechst DNA content imaging, 48 h. Potency, µM (series often up to 46.1 µM), for inactives: at the highest dose re-replication activation, hits mostly activators. actives 1.8% (n = 340,000); note: % of control where 0% means no effect; nearly all actives have a fitted effect of over 55% in size
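SW480 cells exposed to compounds for 48 hr at 37 C, 5% CO2, then Hoechst-stained 40 min. Nuclear DNA content imaged by fluorescence scanning (405 nm excitation, 500-530 nm emission); re-replication scored as increased high-intensity nuclei.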
MCF10A rereplic – inducers of DNA re-replication in MCF 10A breast cells. MCF 10A DNA re-replication, Hoechst nuclear intensity, 48 h. Potency, µM (highest dose often 46.1 µM), without a hit: at the highest dose activity, positive = re-replication, actives largely listed as activators. actives 2.9% (n = 350,000). AID 624296; note: % of control where 0% means no effect; nearly all actives have a fitted effect of over 50% in size
KB-3-1 cytotox – KB-3-1 parental cell cytotoxicity | KB-3-1 viability, CellTiter-Glo ATP luminescence, 72 h | Potency, µM (top dose mostly 46.1 µM), usual class: cytotoxic | actives 1.4% (n = 400,000) | AID 1347075; note: % is set by controls: 0 for no effect and ±100 for the full control effect; nearly all actives have a fitted effect of over 60% in size
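Screening of KB-3-1 cells (DMEM, 10% FBS, phenol-red free) ran from lowest to highest compound concentration; after 72 h at 37 °C viability was read luminescently and curves fitted.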
HT1080 IDH1KD tx – kills HT-1080 cells with IDH1 knockdown; HT-1080 IDH1 knockdown viability, ATP luminescence, 48 h; Potency, µM (series often up to 46.1 µM), inactives show top-dose activity, negative = toxicity, usual class: cytotoxic; actives 2% (n = 360,000); AID 686971;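 note: 0% = DMSO wells and -100% = cell-free medium wells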
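IDH1KD HT-1080 cells, 750/well, RPMI + 5% FBS; compound pinned after 2 h settling; 48 h, 37 °C; CellTiter-Glo luminescence; % activity normalised to DMSO and no-cell wells; curves fitted, classed by r2 and efficacy.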
* = called active by the depositor; i = inactive; ? = inconclusive; / = no result given; [ ] = remark or other dose. In the library only some 8% were active in any assay of this set; here they are far more common. Calls come from the whole dose curve; as a rule, active = well fitted curve in the direction sought with a large enough effect; inconclusive = small, poorly fitted or top-dose-only effect, or another doubt; inactive = no such curve, though single readings can be large; an effect the other way counts as inactive or inconclusive. Potency is the fitted concentration of half-maximal effect.

SMILES	HT1080-NT tox	KB-V1 cytotox	SW480 rerep	MCF10A rereplic	KB-3-1 cytotox	HT1080 IDH1KD tx
COc1ccc(N2CCN(C(=O)CCNS(=O)(=O)c3ccccc3)CC2)cc1	8.9%	i	26.7%	25.9µM*	i	-18.1%
Cc1ccc(NC(=O)c2sc3nc4c(c(-c5ccco5)c3c2N)CCC4)cc1	-5.9%	i	12.7%	1.78µM*	i	-24.2%
CCCOc1c(Cl)cc(C(=O)N(Cc2cccc(OC)c2)C2CCS(=O)(=O)C2)cc1Cl (stereo not given)	/	i	/	/	i	/
COc1ccc(OCC(=O)c2c(O)c3ccccc3oc2=O)cc1	-5.2%	20.6µM*	-1.4%	?	?	-0.9%
O=C(Nc1cccc(-c2nc3ccccc3[nH]2)c1)c1cccc(NC(=O)c2ccco2)c1	?	i	14.6µM*	?	?	?
COc1ccc(-c2cnc(C)o2)cc1S(=O)(=O)Nc1ccc(OC(F)(F)F)cc1	/	i	/	/	i	/
COc1ccc(-c2c(C)nn3c(N4CCN(c5ccccc5)CC4)cc(C)nc23)cc1OC	/	i	/	/	i	/
Cc1ccc(C)c(NC(=O)Cn2cc(S(=O)(=O)Cc3cccc(Cl)c3)c3ccccc32)c1	/	i	/	/	i	/
Cc1nn(C(C)C)c(C)c1CN1CCC(C(=O)Nc2cccc(-c3cccc(F)c3)c2)CC1	14.6µM*	?	100.2%	?	?	20.6µM*
O=C(Nc1c2c(nc3ccccc13)CCCC2)c1ccccc1Cl	7.6%	i	7.31µM*	-0.3%	i	5.2%
O=C(CSc1nnc(Cc2cccs2)n1-c1ccccc1)Nc1ccc2c(c1)OCCO2	-3.5%	i	0.6%	18.1%	i	-0.5%
CCOc1ccc(N(CC(=O)NCc2cccc(OC)c2)S(=O)(=O)c2c(C)noc2C)cc1	-24.7%	7.31µM*	4.2%	16.7%	i	-1.1%
COc1cccc(N=NC2C(=O)N(C(N)=S)N=C2C)c1 (stereo not given)	25.9µM*	i	?	?	i	-5.9%
Cc1cc(C)n(CC(=O)NC2C(=O)N3C(C(=O)O)=C(CSc4nnc(C)s4)CSC23)n1 (stereo not given)	4.4%	i	-5.8%	0.731µM*	i	3.8%
Cc1nnc(N2CCCC(C(=O)NCCc3ccc(Cl)cc3)C2)c2nn(-c3ccccc3)c(C)c12 (stereo not given)	/	i	/	/	i	/
COc1cc(NC(=O)c2sc3nc4n(c(=O)c3c2C)CCCCC4)cc(OC)c1OC	/	i	/	/	i	/
CCCCC(=O)NC(c1ccc(Cl)cc1Cl)c1ccc2cccnc2c1O (stereo not given)	?	?	1.16µM*	?	3.26µM*	?
CCc1noc(-c2ccc(N3CCC(C)CC3)c([N+](=O)[O-])c2)n1	/	i	/	/	i	/
Cn1cc(/C=C/c2ccc3ccccc3n2)c2ccccc21	/	i	/	/	?	/
Cn1c(=O)[nH]c(=O)c2c1nc(N1CCOCC1)n2CCSc1nnnn1-c1ccccc1	15.0%	i	-14.9%	-0.8%	i	15.0%
COc1ccc(N2CCN(C(=O)CSc3nnc(-c4cc5ccccc5cc4O)n3C)CC2)cc1	?	2.31µM*	-4.2%	2.1%	18.4µM*	?
CC(C)c1ccc2[nH]c3c(c2c1)CCCC3=O	20.6µM*	13µM*	-6.0%	-3.3%	i	?
COc1ccc(CCNC(=O)Cn2nnc(-c3cccc(C(F)(F)F)c3)n2)cc1OC	/	i	/	/	i	/
O=C(c1cc2ccccc2o1)N(Cc1ccco1)Cc1cccs1	-1.1%	i	8.6%	?	i	-0.2%
Cc1ccc(C)c(OCC(=O)O/N=C(\N)c2ccccn2)c1	-6.4%	i	-4.7%	10µM*	i	-4.5%
SMILES	HT1080-NT tox	KB-V1 cytotox	SW480 rerep	MCF10A rereplic	KB-3-1 cytotox	HT1080 IDH1KD tx
COc1ccc(CN2CCC2(C)C(=O)Nc2cccc(NS(C)(=O)=O)c2)c2ccccc12 (stereo not given)	?	2.91µM*	/	/	?	?
Cc1cc(Cl)ccc1OC(C)C(=O)N1CCCN(C(=O)C(C)Oc2ccc(Cl)cc2C)CC1 (stereo not given)	18.4µM*	?	?	?	13µM*	20.6µM*
O=C(N/N=C/c1ccccn1)c1cc(-c2ccc(Br)s2)[nH]n1	?	i	-1.0%	?	i	?
CCC(=O)Oc1ccc2ccccc2c1CNC(=O)c1ccccc1	-10.2%	14.6µM*	-41.3%	?	?	0.4%
COc1ccccc1NS(=O)(=O)c1cc(NC(=O)CCC(=O)c2cccs2)ccc1Cl	-12.1%	i	-1.7%	1.2%	i	-18.9%
c1ccc2c(Nc3ccc4c(c3)OCCO4)c3c(nc2c1)CCCC3	16.4µM*	?	4.9%	-7.2%	i	?
CCN(c1ccccc1)S(=O)(=O)c1ccc(NC(=O)c2cc(=O)c3c(C)cc(C)cc3o2)cc1	/	i	/	/	i	/
CC(=O)N1C=CN(C(C)=O)C(c2cn(C)c3ccccc23)C1c1cn(C)c2ccccc12 (stereo not given)	-22.7%	23.1µM*	8.0%	7.4%	?	-5.9%[9.24 µM]
COc1ccc(C2(CNC(=O)C(=O)Nc3ccccc3C)CCCC2)cc1OC	/	i	/	/	i	/
COc1ccc(-c2ccc(C(=O)NCc3ccc(F)c(F)c3)c3occc23)c(C)c1	?	i	/	/	i	?
O=C1CCC(CCC(=O)N2CCCC(C(=O)c3ccc4c5c(cccc35)CC4)C2)=NN1 (stereo not given)	-5.1%	i	-2.9%	-2.8%	i	-8.1%
O=C(/C=C/c1ccccc1)Nc1ncn[nH]1	11.2µM*	i	?	-6.1%	i	7.94µM*
Cc1ccc2sc(N(CCCN(C)C)C(=O)c3ccc(S(=O)(=O)N(C)C)cc3)nc2c1C	-10.4%	i	3.1%	8.5%	i	-11.3%
COc1cccc(-c2nc(=S)c3c(n2Cc2ccco2)CCCC3)c1	?	i	14.2%	20.6µM*	i	?
OCCNc1c2ccccc2nc2c(F)c(F)c(F)c(F)c12	?	?	13µM*	?	i	4.61µM*
CCc1ccccc1NC(=O)CN1CCN(CC(=O)Nc2ccc(-c3ccccc3)cc2)CC1	16.2%	?	8.0%	?	i	4.6%
CC1=CC(C)(C)N(C(=O)CCl)c2cc(C)ccc21	-12.1%	i	2.0%	-3.6%	i	-4.2%
